These results are taken from paper PMC5540273 (PLoS ONE, 2017).

Some test systems named below: CAMK1; CAMK2A; CAMK2B; CAMK2D; CAMK2G; CAMK4; CAMKK1; CAMKK2; CASK.
Conditions in all cases: concentration: 1 μM, replicates: in singlicate; n = 1
A further assay relates to T1, CDC2L1.
T1 construct: gene CDK11B
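Also: KINOMEscan kinase panel screen.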

Consider `N#Cc1cnc2cc(-c3cnc(CNCCN4CCOCC4)s3)ccc2c1Nc1ccc(Oc2ccccc2)cc1` [GW664114], for which the “%Inh” value is 22% with CAMK1; 0% with CAMK2A; 0% with CAMK2B; 21% in the assay with CAMK2D; 0% in the assay with CAMK2G; 0% in the assay on CAMK4. Moreover, the “%Inh” value in the assay on CAMKK1 was found to be 48%; with CAMKK2, 3%; in the assay on CASK, 15%; with CDC2L1, 0%.
As for `COc1cc(Nc2nccc(N3CCC(NC(=O)Nc4ccc5c(c4)OCO5)C3)n2)cc(OC)c1OC` (stereo not shown) [GSK1379766], the “%Inh” value in the assay with CAMK1 turned out to be 28%; in the assay on CAMK2A it was 0%; in the assay with CAMK2B, 0%; in the assay on CAMK2D it was 14%; in the assay on CAMK2G it was 28%; in the assay with CAMK4, 0%. Moreover, the “%Inh” value is recorded as 21% in the assay with CAMKK1, 24% in the assay on CAMKK2, 4% in the assay with CASK and 0% with CDC2L1.
For the compound `Cc1ccc(NC(=O)c2cccc(N3CCCCC3)c2)cc1-c1ccc(C(=O)NCC2CC2)cc1` [GSK1917008], the “%Inh” value in the assay with CAMK1 is recorded as 9%; in the assay on CAMK2A it was 0%; in the assay with CAMK2B, 0%; in the assay on CAMK2D it was 0%; with CAMK2G, 21%; in the assay on CAMK4 it was 1%. Besides, the “%Inh” value is recorded as 26% with CAMKK1, 11% in the assay on CAMKK2, 18% in the assay with CASK and 22% with CDC2L1.
For the compound `CSc1ccc(NC2=C(c3ccc(Cl)cc3)C(=O)NC2=O)cc1` [SB-317658], the “%Inh” value in the assay with CAMK1 came to 19%; with CAMK2A, 4%; in the assay with CAMK2B, 0%; in the assay with CAMK2D, 18%; in the assay with CAMK2G, 1%; in the assay with CAMK4, 12%. For the same compound, the “%Inh” value in the assay on CAMKK1, in the assay with CAMKK2, in the assay with CASK and in the assay on CDC2L1 was 0% throughout.
`COc1cccc(-c2nc(-c3ccccc3)[nH]c2-c2ccncc2)c1` [SB-610250]: the “%Inh” value in the assay on CAMK1 came to 1%; in the assay on CAMK2A, 0%; with CAMK2B, 0%; in the assay on CAMK2D, 0%; with CAMK2G, 2%; with CAMK4 it was 0%. Besides, the “%Inh” value in the assay on CAMKK1 came to 0%; in the assay with CAMKK2, 0%; in the assay with CASK, 15%; in the assay on CDC2L1, 0%.
In the case of `Cc1cccc(Nc2nc(NCCN)ncc2C(N)=O)c1` [GSK1292139], the “%Inh” value came out at 59% in the assay on CAMK1; 0% with CAMK2A; 0% in the assay on CAMK2B; 14% with CAMK2D; 27% in the assay with CAMK2G; 0% in the assay on CAMK4. Also, the “%Inh” value in the assay with CAMKK1 turned out to be 18%; in the assay on CAMKK2 it was 28%; with CASK, 13%; in the assay with CDC2L1 it was 0%.
For the compound `COc1ccc(C)c(Nc2ccnc(Nc3ccc(-c4cnc[nH]4)cc3)n2)c1.Cl` [GW784041], the “%Inh” value was 17% with CAMK1; 0% with CAMK2A; 1% with CAMK2B; 22% in the assay on CAMK2D; 0% in the assay on CAMK2G; 30% in the assay with CAMK4. The “%Inh” value with CAMKK1 is reported as 19%; in the assay on CAMKK2, 0%; in the assay with CASK it was 0%; with CDC2L1, 8%.
Regarding `c1ccc(Oc2ccc(Nc3ccnc4cc(-c5ccc(CN6CCCCC6)o5)ccc34)cc2)nc1` [GW567143], the “%Inh” value in the assay on CAMK1 is given as 28%; in the assay with CAMK2A it was 0%; with CAMK2B it was 0%; in the assay on CAMK2D, 0%; in the assay on CAMK2G, 0%; in the assay with CAMK4, 0%. The “%Inh” value in the assay with CAMKK1 came out at 0%; with CAMKK2 it was 0%; in the assay on CASK, 49%; with CDC2L1, 0%.
In the case of `CCNc1nccc(-c2c(-c3ccc(F)cc3)ncn2C2CCN(C)CC2)n1`, the “%Inh” value in the assay on CAMK1 is 0%; in the assay on CAMK2A it was 18%; with CAMK2B, 0%; in the assay on CAMK2D, 16%; in the assay with CAMK2G, 8%; with CAMK4 it was 0%. Besides, the “%Inh” value in the assay on CAMKK1 came to 12%; in the assay on CAMKK2, 9%; in the assay with CASK, 0%; in the assay with CDC2L1 it was 7%.
`Cn1cc(-c2ccc3c(c2)CCN3C(=O)Cc2cc(F)cc(F)c2F)c2c(N)ncnc21` [GSK2634140]: the “%Inh” value with CAMK1 came to 15%; with CAMK2A it was 0%; in the assay with CAMK2B, 0%; in the assay with CAMK2D, 0%; in the assay with CAMK2G, 11%; in the assay with CAMK4, 0%. Also, the “%Inh” value was determined as 27% in the assay on CAMKK1, 1% with CAMKK2, 3% in the assay on CASK and 0% with CDC2L1.
Regarding `Cn1cc(-c2cnc(N)c3c(-c4ccc5c(c4)CCN5C(=O)Cc4ccccc4)csc23)cn1` [GSK2593074], the “%Inh” value is reported as 0% in the assay on CAMK1; 29% in the assay with CAMK2A; 12% in the assay with CAMK2B; 0% with CAMK2D; 13% in the assay with CAMK2G; 0% in the assay with CAMK4. In addition, the “%Inh” value with CAMKK1 worked out at 11%; with CAMKK2, 19%; with CASK, 23%; with CDC2L1, 4%.
For `Cl.O=C(Nc1ccc(Oc2ccc3[nH]c(NC(=O)c4ccco4)nc3c2)cc1)Nc1cc(C(F)(F)F)ccc1F` [GW683134], the “%Inh” value in the assay with CAMK1, in the assay on CAMK2A, with CAMK2B, in the assay with CAMK2D, in the assay with CAMK2G and in the assay on CAMK4 was 0% throughout. The “%Inh” value was 0% with CAMKK1, 0% in the assay on CAMKK2, 50% in the assay on CASK and 0% in the assay on CDC2L1.
On to `N#CC1(c2cccc(C(=O)Nc3cccc(Oc4ccc5nc(NC(=O)C6CC6)sc5n4)c3)c2)CC1`, for which the “%Inh” value with CAMK1 worked out at 0%; with CAMK2A, 29%; in the assay on CAMK2B, 26%; in the assay with CAMK2D, 20%; with CAMK2G, 100%; in the assay on CAMK4, 2%. The “%Inh” value with CAMKK1 came out at 9%; in the assay with CAMKK2, 99.6%; with CASK, 16%; in the assay with CDC2L1 it was 0%.
In the case of `CN1CCN(Cc2ccc(NC(=O)Nc3ccc(N(C)c4ccnc(Nc5ccc(CS(C)(=O)=O)cc5)n4)cc3)cc2)CC1.Cl` [GW827654], the “%Inh” value is on record as 28% with CAMK1; 0% with CAMK2A; 0% in the assay with CAMK2B; 9% in the assay on CAMK2D; 15% in the assay with CAMK2G; 0% in the assay with CAMK4. Further, the “%Inh” value in the assay with CAMKK1 is listed as 95.4%; with CAMKK2, 28%; in the assay on CASK, 3%; with CDC2L1, 33%.
As to `Cc1nn2c(=O)cc(N3CCO[C@H](C)C3)nc2n1Cc1cccc(Cl)c1Cl` [GSK2373693], the “%Inh” value in the assay with CAMK1 was determined as 0%; in the assay on CAMK2A it was 0%; in the assay on CAMK2B, 0%; with CAMK2D, 10%; with CAMK2G, 5%; in the assay on CAMK4 it was 5%. Further, the “%Inh” value with CAMKK1 is 20%; in the assay with CAMKK2, 2%; with CASK, 75%; in the assay on CDC2L1 it was 0%.
For the compound `COc1cccc(C2=C(Nc3cccc(O)c3)C(=O)NC2=O)c1` [SB-390771], the “%Inh” value came to 4% in the assay on CAMK1; 17% in the assay on CAMK2A; 0% in the assay with CAMK2B; 25% in the assay on CAMK2D; 34% in the assay on CAMK2G; 0% in the assay with CAMK4. For the same compound, the “%Inh” value with CAMKK1 came out at 15%; in the assay with CAMKK2 it was 28%; with CASK it was 28%; in the assay with CDC2L1 it was 0%.
